A selection: hits, their analogues and other compounds. The true share with any hit is near 1.2%.
Apoferritin bind – binds horse apoferritin like a general anesthetic; Potency, µM (top dose mostly 77.5 µM), without a hit: top-dose activity change, negative = displacement, hits mostly inhibitors; P02791; hit rate 0.074% among 350,000; apoferritin/1-aminoanthracene competitive binding, fluorescence; AID 485281; further: potency means the concentration at half of the fitted maximal effect; on the % scale 0 is the no-effect control and ±100 the full control effect; nearly all actives have a fitted effect of over 20% in size
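Steps: apoferritin (10 uM) was premixed with half-saturated 1-AMA in PBS, compounds were pin-transferred, plates stood 10 min at room temperature, fluorescence was read at 380/535 nm, and curves were fitted with a Hill equation.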
KCNH2 WT inh – blocks the wildtype human KCNH2 potassium channel. Q12809. U2OS, BacMam KCNH2, thallium flux FluxOr; hits give low values. activity change, % at 1.84 µM. hit rate 0.37% among 340,000. AID 720551;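 active means maximum activity change below -70%; inconclusive means maximum activity change between -70% and -50%; inactive means maximum activity change above -50%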; further: on the % scale 0 is the no-effect control and ±100 the full control effect
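U2OS cells were transduced with wild-type KCNH2 virus (2.03 x 10^8 / mL) for 4 h at room temperature, then cultured overnight at 37 C. Thallium flux was read with FluxOr dye. Rate constants were normalized to DMSO controls.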
S-ASM inh – inhibitors of human secretory acid sphingomyelinase; P17405; placental ASM, HMU-PC fluorogenic substrate, 60 min; Potency, µM (top dose mostly 57.5 µM), inactives show top-dose activity change, negative = inhibition, hits mostly inhibitors; hit rate 0.006% among 340,000; AID 504937; further: potency means the concentration at half of the fitted maximal effect
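qHTS format. ASM enzyme prepared from human placenta hydrolyses the fluorogenic substrate HMU-PC0 (9 uM final) over 60 min at 37 °C after a 10 min compound preincubation.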
IDH1 R132H inh – human IDH1 R132H inhibition; O75874; IDH1-R132H enzyme, NADPH consumption, diaphorase/resazurin fluorescence; Potency, µM (doses to about 76.6 µM), for inactives: top-dose activity change, negative = inhibition, actives largely listed as inhibitors; hit rate 0.093% among 390,000; AID 602179; further: potency means the concentration at half of the fitted maximal effect; on the % scale 0 is the no-effect control and ±100 the full control effect; nearly all actives have a fitted effect of over 65% in size
Target sequence (O75874 whole entry R132H, stated change not applied): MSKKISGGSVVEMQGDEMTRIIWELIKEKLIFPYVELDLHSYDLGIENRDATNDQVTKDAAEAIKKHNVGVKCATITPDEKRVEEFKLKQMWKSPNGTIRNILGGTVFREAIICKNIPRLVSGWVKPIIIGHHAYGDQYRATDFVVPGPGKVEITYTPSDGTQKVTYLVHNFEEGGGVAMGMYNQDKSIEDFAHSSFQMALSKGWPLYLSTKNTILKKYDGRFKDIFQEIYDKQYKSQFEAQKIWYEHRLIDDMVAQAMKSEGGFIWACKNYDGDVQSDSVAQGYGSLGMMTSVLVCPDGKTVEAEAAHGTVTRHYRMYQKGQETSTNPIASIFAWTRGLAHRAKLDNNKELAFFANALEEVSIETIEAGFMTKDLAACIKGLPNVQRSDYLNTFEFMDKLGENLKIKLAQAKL
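IDH1-R132H (0.5 ug/mL dispensed) in pH 7.5 Tris buffer was preincubated 30 min with compound, then given a substrate mix of 0.016 mM NADPH and 2 mM alpha-KG for 80 min at room temperature; remaining NADPH was read by diaphorase/resazurin fluorescence.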
KCNH2 3.1 block – KCNH2 3.1 (human) potassium channel inhibition; hit rate 0.95% among 340,000; U2OS KCNH2 3.1, thallium flux FluxOr; hits give low values; activity change, % (tested at about 1.8 µM);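 active means maximum activity change below -70%; inconclusive means maximum activity change from -70% to -50%; inactive means maximum activity change above -50%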;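 further: thallium influx rate constant from kinetic fluorescence after stimulation buffer; on the % scale 0 is the no-effect control and ±100 the full control effect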
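Steps: virus added to U2OS suspension (4 h, RT, dark); medium with 10% FBS added, cells plated, 37 C overnight; FluxOr/Red40 loading buffer 45 min RT; stimulation buffer, 2 min kinetic read; rate constant normalized.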
IDH1 autofl – interferes with resorufin fluorescence in IDH1 counter-screen; AID 623980; Resorufin detection reagent fluorescence interference, cell-free; shares compounds with IDH1 R132H inh; 750 tested, under 10 active; inhibition of signal, % at 51.2 µM;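 further: 0% = wells with normal resorufin and full inhibition = wells lacking resorufin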
IDH1 WT – inhibits human wild-type IDH1, mutant selectivity check. Potency, µM (top dose mostly 115 µM), for inactives: top-dose activity change, negative = inhibition, most hits filed as inhibitors. shares compounds with IDH1 R132H inh. hit rate 9% among 750. AID 623995. WT IDH1 enzyme, NADPH diaphorase/resazurin fluorescence;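 further: potency means the concentration at half of the fitted maximal effect; 0% = full WT IDH1 enzyme control and full inhibition = no enzyme wells; nearly all actives have a fitted effect of over 55% in size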
Target sequence (O75874 whole entry, looked up): as the sequence (O75874 whole entry R132H, stated change not applied) above, with H132R counted along it
IDH1 R132H conf – confirmation of human mutant IDH1 inhibitors; AID 624002; hit rate 83% among 750; Potency, µM (series often up to 76.6 µM), for inactives: at the highest dose activity change, negative = inhibition, usual class: inhibitors; IDH1 R132H enzyme, NADPH diaphorase/resazurin fluorescence; shares compounds with IDH1 R132H inh; further: potency means the concentration at half of the fitted maximal effect; nearly all actives have a fitted effect of over 50% in size
* hit, by the source's call; i = inactive; ? = inconclusive; / = no result given; [ ] = another dose, or the depositor's remark. Unless noted, the call rests on the fitted dose curve; in most records, active means well fitted curve in the direction sought with a large enough effect; inconclusive means small, poorly fitted or top-dose-only effect, or another doubt; inactive means no such curve, though single readings can be large; an effect the other way counts as inactive or inconclusive.

SMILES	Apoferritin bind	KCNH2 WT inh	S-ASM inh	IDH1 R132H inh	KCNH2 3.1 block	IDH1 autofl	IDH1 WT	IDH1 R132H conf
Cc1ccc(CNC(=O)c2ccc(CSCc3c(F)cccc3Cl)o2)cc1	-1%	/	/	40µM*	/	4	-1%	0%
Cc1c(C(=O)OCC(=O)N2CCN(c3ccccc3)CC2)oc2ccccc12	/	-1	-6%	8%	-11	/	/	/
CC(=O)C1=C(c2ccc(F)cc2)N(C(C)=O)n2c(nnc2C2CCCCC2)S1	-8%	/	/	?	/	/	/	/
Cc1ccc2nc(N(CCN(C)C)C(=O)/C=C/c3cccs3)sc2c1	41%	-16	-4%	7%	-101*	/	/	/
CN(C)Cc1ccccc1-c1cncnc1NC1CC1	4%	/	/	/	/	/	/	/
COc1ccc(/C=C/CN2CCC(n3nccc3NC(=O)C3CC3)CC2)cc1	-6%	10	2%	1%	-35	/	/	/
Cn1c(=O)c(NC2CCCCC2)c2c3c(cccc31)C(=O)c1ccccc1-2	-2%	-4	-13%	?	6	0	12%	22µM*
C=C(C)c1cccc(C(C)(C)NC(=O)N2CCCC2)c1	0%	11	3%	2%	17	/	/	/
CC(C)c1ccc(NC(=O)C(NS(=O)(=O)c2ccc3c(c2)CCC(=O)N3)c2ccccc2)cc1 (centres undefined)	-20%	/	/	-29%	/	/	/	/
COc1ccccc1N(C(=O)c1snc(C(N)=O)c1N)C(C(=O)NC1CCCC1)c1ccco1 (centres undefined)	-10%	3	i	-17%	5	/	/	/
Cc1cccc(NC(=O)Cn2nnc(-c3ccc(CN4CCCC4)cc3)n2)c1C	-22%	-1	-2%	-2%	3	/	/	/
NC(N)=NCCC[C@@H](N)C(=O)NCC(=O)N[C@@H](CC(=O)O)C(=O)N[C@@H](Cc1c[nH]c2ccccc12)C(=O)O	-1%	/	/	/	/	/	/	/
COc1cc(C2c3c(-c4ccccc4O)n[nH]c3C(=O)N2Cc2ccco2)ccc1OCC(C)C (centres undefined)	?	/	/	?	/	1	-19%	20µM*
Cc1cccc([C@@H]2[C@@H]3C(=O)N(Cc4ccccc4)C(=O)[C@@H]3[C@]3(Cc4ccccc4)C(=O)N(c4cccc(Cl)c4)C(=O)N23)c1	/	-13	2%	-7%	14	/	/	/
COc1ccc(NC(=O)CCn2c(-c3ccc(F)cc3)cc(C(C)=O)c2C)c(OC)c1	-1%	/	/	0%	/	/	/	/
C#CC(C)OC(=O)c1nnc2c3ccccc3n(COC)c2n1 (centres undefined)	-8%[15.3 µM]	/	/	/	/	/	/	/
CCN1C2=C(C(=O)CCC2)C(c2ccc(O)c(Br)c2)C2=C1CCCC2=O	6%	-2	16%	10%	0	/	/	/
O=C(NCc1ccc2c(c1)CCN2C(=O)c1ccccc1)c1cc2ccccc2[nH]1	-5%	/	/	0%	/	/	/	/
CCOc1ccc(NC(=O)CSC2=Nc3ccccc3C3=NC(CC(=O)NCc4cccs4)C(=O)N23)cc1 (centres undefined)	-21%	/	/	-19%	/	/	/	/
COc1cc(OC)cc(C(=O)NCc2ccc3c(c2)CCN3C(=O)c2ccccc2)c1	-6%	/	/	12%	/	/	/	/
O=[N+]([O-])c1ccc(C(O)CN2CCN(C/C=C/c3ccccc3)CC2)cc1 (centres undefined)	-10%	-94*	-2%	1%	-113*	/	/	/
